Results filed as inconclusive are left out. A call without a number means that no potency is given here. A number with no mark means an inactive call. Active and inactive are the calls of the source. Calls come from the whole dose curve; as a rule, active = well fitted curve in the direction sought with a large enough effect; inconclusive = small, poorly fitted or top-dose-only effect, or another doubt; inactive = no such curve, though single readings can be large; an effect the other way counts as inactive or inconclusive.
Columns and labels:
[1] = biological target: Aldehyde dehydrogenase, mitochondrial (Homo sapiens) (UniProt P05091); experiment: qHTS for Inhibitors of the Aldehyde Dehydrogenase Family (ALDH2) Primary screen (AID 2061308); note: nearly all actives have a fitted effect of over 55% in size; note: potency is the fitted concentration of half-maximal effect
[2] = biological target: Retinaldehyde dehydrogenase 3 (Homo sapiens) (UniProt P47895); experiment: qHTS for Inhibitors of the Aldehyde Dehydrogenase Family (ALDH1A3) Confirmatory screens (AID 2061311); note: nearly all actives have a fitted effect of over 60% in size; note: potency is the fitted concentration of half-maximal effect
[3] = biological target: Retinal dehydrogenase 2 (Homo sapiens) (UniProt O94788); experiment: qHTS for Inhibitors of the Aldehyde Dehydrogenase Family (ALDH1A2) Confirmation screens (AID 2061314); note: potency is the fitted concentration of half-maximal effect; nearly all actives have a fitted effect of over 65% in size
[4] = biological target: Retinaldehyde dehydrogenase 3 (Homo sapiens) (UniProt P47895); experiment: qHTS for Inhibitors of the Aldehyde Dehydrogenase Family (ALDH1A3) Primary screen (AID 2061315); note: potency is the fitted concentration of half-maximal effect
[5] = biological target: Aldehyde dehydrogenase 1A1 (Homo sapiens) (UniProt P00352); experiment: qHTS for Inhibitors of the Aldehyde Dehydrogenase Family (ALDH1A1) Confirmatory screens (AID 2061316); note: nearly all actives have a fitted effect of over 65% in size; note: potency is the fitted concentration of half-maximal effect
[6] = biological target: Retinaldehyde dehydrogenase 3 (Homo sapiens) (UniProt P47895); experiment: qHTS for Inhibitors of the Aldehyde Dehydrogenase Family (ALDH1A3) Validation screen (AID 2061312); note: nearly all actives have a fitted effect of over 45% in size; note: potency is the fitted concentration of half-maximal effect
[7] = BET inhibitor-based combinations targeting novel dependencies in MECOM-rearranged (r) AML: SET-2 cell line (AID 2202231); settings: SET-2 AML cells viability, CellTiter-Glo luminescence, 48 h; viability: active compounds read low, series mostly up to about 46 µM; note: nearly all actives have a fitted effect of over 35% in size
Procedure, shortened: (§1)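 500 cells/well; 11-pt dose curve; 48 h, standard incubator; CellTiter-Glo luminescence after 15 min RT; DMSO/empty-well normalization; AUC plus Z-AUC (mean-centered within each line).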

[8] = BET inhibitor-based combinations targeting novel dependencies in MECOM-rearranged (r) AML: OCI-AML3 cell line (AID 2202232); settings: Potency: OCI-AML3 viability; note: series mostly up to about 46 µM; nearly all actives have a fitted effect of over 35% in size
Procedure, shortened: as §1

[9] = BET inhibitor-based combinations targeting novel dependencies in MECOM-rearranged (r) AML: MV-4-11 cell line (AID 2202233); note: nearly all actives have a fitted effect of over 45% in size
Procedure, shortened: (§2)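 Cells were plated at 500 per well and exposed to each drug across an 11-point dose range for 48 hr at standard incubator conditions. Viability was read by CellTiter-Glo luminescence, and activity was expressed as AUC and per-cell-line Z-transformed AUC.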

[10] = BET inhibitor-based combinations targeting novel dependencies in MECOM-rearranged (r) AML: HNT-34 cell line (AID 2202234); note: nearly all actives have a fitted effect of over 35% in size
Procedure, shortened: as §2

[11] = BET inhibitor-based combinations targeting novel dependencies in MECOM-rearranged (r) AML: UCSD-AML1 cell line (AID 2202235); note: series mostly up to about 46 µM; nearly all actives have a fitted effect of over 40% in size
Procedure, shortened: as §2

[12] = BET inhibitor-based combinations targeting novel dependencies in MECOM-rearranged (r) AML: AML-191 cell line (AID 2202236; note: nearly all actives have a fitted effect of over 35% in size)
Procedure, shortened: as §1

[13] = BET inhibitor-based combinations targeting novel dependencies in MECOM-rearranged (r) AML: AML-194 cell line (AID 2202237; note: nearly all actives have a fitted effect of over 40% in size)
Procedure, shortened: as §1

O=C1Nc2ccc(C(=O)c3ccco3)cc2/C1=C/c1cc(Cl)c(O)c(Cl)c1
Potency [1]: inactive | Potency [2]: 14.1 µM (active) | Potency [3]: 12.6 µM (active) | Potency [4]: inactive

Cc1ccc(NS(=O)(=O)c2cc3c(cc2N2CCC2)NC(=O)CC3)cc1C
Potency [1]: inactive | Potency [2]: inactive | Potency [3]: 22.5 µM (active) | Potency [4]: inactive | Potency [5]: 11.3 µM (active)

COc1cc(O)ccc1OCCNCC(O)COc1cccc2[nH]c3ccccc3c12 (stereo not drawn)
Potency [1]: inactive | Potency [2]: 12.7 µM (active) | Potency [4]: 3.16 µM (active)

O=C(C(NS(=O)(=O)c1ccc2[nH]c(=O)ccc2c1)c1cccc(C(F)(F)F)c1)N(Cc1ccco1)Cc1cccs1 (stereo not drawn)
Potency [1]: inactive | Potency [2]: 25.2 µM (active) | Potency [3]: 12.7 µM (active) | Potency [4]: inactive | Potency [5]: inactive

CC(=O)Nc1sc2c(c1-c1ccc(N3CCN(C(C)=O)CC3)nc1)CCNC2
Potency [1]: inactive | Potency [2]: 12.7 µM (active) | Potency [3]: 7.98 µM (active) | Potency [4]: inactive

Cc1ccc(-c2ccc(=O)n(CC(=O)NCCc3ccccc3)n2)cc1
Potency [1]: inactive | Potency [2]: 0.447 µM (active) | Potency [3]: 11.2 µM (active) | Potency [4]: inactive

CC(C)(C)OC(=O)N[C@@H](Cc1ccc(O[S+](=O)([O-])c2cccnc2)cc1)C(=O)N1CCN(c2ccccc2)CC1
Potency [1]: inactive | Potency [2]: 28.3 µM (active) | Potency [3]: 15.9 µM (active) | Potency [4]: inactive

CN(C)c1cnc2c(O)ccc(C(=O)O)c2c1
Potency [1]: inactive | Potency [2]: 8.96 µM (active) | Potency [3]: 5.04 µM (active) | Potency [4]: inactive

Cc1noc(C)c1S(=O)(=O)Nc1cnccc1C(=O)Nc1nc(-c2ccccc2)cs1
Potency [1]: inactive | Potency [2]: inactive | Potency [4]: inactive

Oc1cccc2cc(NCc3ccccc3F)cnc12
Potency [1]: inactive | Potency [2]: 7.12 µM (active) | Potency [3]: 15.9 µM (active) | Potency [4]: inactive

Fc1ccc(-n2cc(CCCCN3CCC4(CC3)OCc3ccccc34)c3ccccc32)cc1
Potency [1]: inactive | Potency [6]: inactive | Potency [4]: inactive

COCCOc1cnc2ccn([C@H](C)c3nnc4c(F)cc(-c5cnn(C)c5)cn34)c(=O)c2c1
Potency [1]: inactive | Potency [2]: 12.7 µM (active) | Potency [4]: inactive | Potency [5]: 25.2 µM (active) | viability [7]: 70.9% | Potency [8]: inactive | Potency [9]: inactive | Potency [10]: inactive | Potency [11]: inactive | Potency [12]: inactive | Potency [13]: inactive

N#Cc1ccc(COc2ccc(-c3cccc4nc(NC(=O)C5CC5)nn34)cc2)cn1
Potency [1]: inactive | Potency [6]: inactive | Potency [4]: inactive

O=C(NC1Cc2ccccc2N(C[C@@H](O)CO)C1=O)c1cc2cc(Cl)sc2[nH]1 (stereo partly drawn)
Potency [1]: inactive | Potency [6]: inactive | Potency [4]: inactive

Cc1cc(C)nc(NC(=S)N2CCN(c3cccc4[nH]ccc34)CC2)c1
Potency [1]: inactive | Potency [2]: 7.12 µM (active) | Potency [4]: inactive | Potency [5]: 8.96 µM (active)

C[C@]12CC[C@@H]3c4ccc(O)c(O)c4CC[C@H]3[C@@H]1CCC2=O
Potency [1]: 15.8 µM (active) | Potency [2]: 15.9 µM (active) | Potency [5]: 1.59 µM (active)

NC(=O)C1CCN(c2nc(-c3ccccc3-c3ccccc3)cs2)CC1
Potency [1]: inactive | Potency [2]: 2.83 µM (active) | Potency [5]: 3.18 µM (active)

CCS(=O)(=O)N(Cc1cccnc1)c1cccc(-c2ccc(C#N)cc2)c1
Potency [1]: inactive | Potency [6]: 6.31 µM (active)

Cc1cnc(-c2ccccc2N(C)C)nc1NCc1ccc(-c2cccnc2)cc1
Potency [1]: inactive | Potency [2]: 3.55 µM (active) | Potency [4]: inactive | Potency [5]: 14.2 µM (active)

N#CC(CCCN1CCC(O)(c2ccc(Cl)cc2)CC1)(c1ccccc1)c1ccccc1
Potency [1]: inactive | Potency [6]: inactive | Potency [4]: inactive

CN(c1nccc(=O)[nH]1)C1CCN(c2nc3ccccc3n2Cc2ccc(F)cc2)CC1
Potency [1]: inactive | Potency [6]: inactive | Potency [4]: inactive

CC(C)(C)c1ccc(CN2CCN(C(c3ccccc3)c3ccc(Cl)cc3)CC2)cc1 (stereo not drawn)
Potency [1]: inactive | Potency [6]: 31.6 µM (active) | Potency [4]: inactive

CNS(=O)(=O)c1ccc(Cc2c(-c3cccc(-c4ccccc4)c3)[nH]n(-c3nc(C(=O)O)cs3)c2=O)cc1
Potency [1]: inactive | Potency [2]: 4 µM (active) | Potency [4]: inactive

CC(=O)NC(c1cccs1)c1cc(Br)c2cccnc2c1O (stereo not drawn)
Potency [1]: inactive | Potency [2]: 10.1 µM (active) | Potency [4]: inactive

CC1(C)N=C(Nc2nc3ccccc3o2)NC2=C1C(=O)CCC2
Potency [1]: inactive | Potency [2]: inactive | Potency [4]: inactive

O=C(NC1CCN(CCCCC2(C(=O)NCC(F)(F)F)c3ccccc3-c3ccccc32)CC1)c1ccccc1-c1ccc(C(F)(F)F)cc1
Potency [1]: inactive | Potency [6]: inactive | Potency [4]: inactive

CCC(=C(c1ccc(OCCN2CCCC2)cc1)c1ccc(OCCN2CCCC2)cc1)c1ccccc1
Potency [1]: inactive | Potency [6]: inactive | Potency [4]: inactive

Cc1ccc(S(=O)(=O)Nc2ccc(NS(=O)(=O)c3ccc(C)cc3)c3ncccc23)cc1
Potency [1]: inactive | Potency [2]: 15.9 µM (active) | Potency [4]: inactive | Potency [5]: inactive

O=C(Nc1ncc(SCCN2CCCC2)s1)C1(c2ccc(S(=O)(=O)C3CC3)cc2)CC1C1CCCCC1 (stereo not drawn)
Potency [1]: inactive | Potency [6]: inactive | Potency [4]: inactive

CN(C)c1nc(NC2CCC(NC(=O)c3ccc(F)c(F)c3)CC2)nc2ccccc12 (stereo not drawn)
Potency [1]: inactive | Potency [6]: inactive | Potency [4]: inactive

O=C(NCCCN1CCNCC1)c1cccc(-c2cc(O)c3ncccc3c2)c1
Potency [1]: inactive | Potency [2]: 10.1 µM (active) | Potency [4]: inactive | Potency [5]: inactive

COc1cccc(CNc2ccc(S(=O)(=O)Nc3cccc4ccncc34)cc2)c1O
Potency [1]: inactive | Potency [2]: 22.5 µM (active) | Potency [4]: inactive | Potency [5]: inactive

Reference: PubChem BioAssay (NCATS)
